Experiment [1] in a line: NCI Yeast Anticancer Drug Screen. Data for the rad50 strain (AID 155).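 Further: 0% = growth of vehicle-only cultures of the same strain.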 Conditions: S. cerevisiae rad50 strain growth inhibition, stronger effect = higher value. Summed up:
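A DNA repair-deficient yeast mutant serves as the test organism; compound-induced growth inhibition is calculated against vehicle-treated cells.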

A short description of experiment [2]: NCI Yeast Anticancer Drug Screen. Data for the mec2-1 strain (AID 157). Conditions: S. cerevisiae mec2-1 strain, stronger effect = higher value. Summed up: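 Readout is yeast growth inhibition, normalised to vehicle-treated controls, in the mec2-1 strain exposed to compound.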
Experiment [3] can be described thus: NCI Yeast Anticancer Drug Screen. Data for the sgs1 mgt1 strain (AID 161).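 Further: 0% = growth of cultures given vehicle only.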 Conditions: S. cerevisiae sgs1 mgt1 strain, stronger effect = higher value. An outline of the steps:
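Compounds are added to genetically altered yeast, and growth is compared with cultures given vehicle alone to give percent inhibition.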

A short description of experiment [4]: NCI Yeast Anticancer Drug Screen. Data for the cln2 rad14 strain (AID 165).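 Further: 0% = growth equal to vehicle treated cultures.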 Conditions: S. cerevisiae cln2 rad14 strain, stronger effect = higher value. Summed up:
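Relative to vehicle controls, growth inhibition of compound-treated cln2 rad14 yeast was recorded.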

Experiment [5] is described as follows: NCI Yeast Anticancer Drug Screen. Data for the bub3 strain (AID 167). The note with it: S. cerevisiae bub3 mutant strain, stronger effect = higher value. Summed up:
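Inhibition values come from growth of compound-treated mutant yeast normalised to vehicle-treated controls.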

The nature of experiment [6]: NCI Yeast Anticancer Drug Screen. Data for the mlh1 rad18 strain (AID 175). The note with it: S. cerevisiae mlh1 rad18 strain growth inhibition, stronger effect = higher value. Summed up: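 Test agents were incubated with a yeast strain of defined genotype (DNA damage repair defect). Inhibition of growth was derived by comparison with vehicle-exposed cultures.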
Setting [7] is: at 5.0 µM (retest, dose inferred, filed as 0.5).
Where [8] appears, read: at 50.0 µM (retest, dose inferred, filed as 5.0).

Data on five molecules can be found in PubChem BioAssay (NCI).

This is part of a sample that, as a whole, favours compounds with a hit. Of some 79,000 tested, about 15% had one in any assay. A number with no mark means an inactive call. Activity calls are given as the source filed them. No stated cut-off is given here; in the data, active means growth inhibition above about 70%; inactive means the rest.

Regarding `O=C(N/C(=C\c1ccc(Cl)cc1)c1nc2ccccc2[nH]1)c1ccccc1`, the growth inhibition in experiment [1] (setting [7]) is 0%; in experiment [1] (setting [8]), 96% (active); in experiment [1] (at 50.0 µM) it was 97.3% (active); in experiment [2] (setting [7]) it was -1%; in experiment [2] (setting [8]), 98% (active); in experiment [2] (at 50.0 µM) it was 97.5% (active). The growth inhibition in experiment [3] (setting [7]) is 10%; in experiment [3] (setting [8]), 98% (active); in experiment [3] (at 50.0 µM), 96.8% (active); in experiment [4] (setting [7]), -1%; in experiment [4] (setting [8]), 97% (active); in experiment [4] (at 50.0 µM), 96.5% (active). The growth inhibition is 13% in experiment [5] (setting [7]); 97% (active) in experiment [5] (setting [8]); 98.1% (active) in experiment [5] (at 50.0 µM); 2% in experiment [6] (setting [7]); 97% (active) in experiment [6] (setting [8]); 96.7% (active) in experiment [6] (at 50.0 µM).
For the molecule `Cc1nc2c([N+](=O)[O-])c(N3CCCCC3)c([N+](=O)[O-])cc2[nH]1`, the growth inhibition is 10% in experiment [1] (setting [7]); 97% (active) in experiment [1] (setting [8]); 98.8% (active) in experiment [1] (at 50.0 µM); 13% in experiment [2] (setting [7]); 98% (active) in experiment [2] (setting [8]); 99% (active) in experiment [2] (at 50.0 µM). Further, the growth inhibition in experiment [3] (setting [7]) was 13%; in experiment [3] (setting [8]), 98% (active); in experiment [3] (at 50.0 µM), 99.1% (active); in experiment [4] (setting [7]) it was 17%; in experiment [4] (setting [8]) it was 94% (active); in experiment [4] (at 50.0 µM), 97.7% (active). In addition, the growth inhibition was 0% in experiment [5] (setting [7]); 83% (active) in experiment [5] (setting [8]); 98.7% (active) in experiment [5] (at 50.0 µM); 8% in experiment [6] (setting [7]); 98% (active) in experiment [6] (setting [8]); 99.1% (active) in experiment [6] (at 50.0 µM).
`CCCCCCN(CCCCCC)CCCC(O)c1cccc2ccccc12` (stereo not given): the growth inhibition in experiment [1] (setting [7]) is -2%; in experiment [1] (setting [8]), -5%; in experiment [1] (at 50.0 µM), 99.2% (active); in experiment [2] (setting [7]), 2%; in experiment [2] (setting [8]), 2%; in experiment [2] (at 50.0 µM) it was 99.3% (active). Moreover, the growth inhibition in experiment [3] (setting [7]) was 0%; in experiment [3] (setting [8]), 1%; in experiment [3] (at 50.0 µM), 99.2% (active); in experiment [4] (setting [7]), 0%; in experiment [4] (setting [8]) it was -3%; in experiment [4] (at 50.0 µM), 99.2% (active). For the same molecule, the growth inhibition in experiment [5] (setting [7]) is -2%; in experiment [5] (setting [8]), 2%; in experiment [5] (at 50.0 µM), 97% (active); in experiment [6] (setting [7]), 1%; in experiment [6] (setting [8]), -3%; in experiment [6] (at 50.0 µM) it was 99.2% (active).
For the molecule `O=C(NN1C(=O)C(Cl)C1c1ccc(O)cc1)c1ccccc1O` (stereo not given), the growth inhibition in experiment [1] (setting [7]) was -4%; in experiment [1] (setting [8]), 78% (active); in experiment [1] (at 50.0 µM), 79.5% (active); in experiment [2] (setting [7]), 13%; in experiment [2] (setting [8]) it was 79% (active); in experiment [2] (at 50.0 µM) it was 61%. The growth inhibition was 0% in experiment [3] (setting [7]); 72% (active) in experiment [3] (setting [8]); 69.9% in experiment [3] (at 50.0 µM); 13% in experiment [4] (setting [7]); 63% in experiment [4] (setting [8]); 44% in experiment [4] (at 50.0 µM). In addition, the growth inhibition in experiment [5] (setting [7]) was 11%; in experiment [5] (setting [8]), 90% (active); in experiment [5] (at 50.0 µM), 71.1% (active); in experiment [6] (setting [7]), 20%; in experiment [6] (setting [8]) it was 91% (active); in experiment [6] (at 50.0 µM), 67.7%.
`O=C(/C=C/c1ccccc1)CCN1CCN(CCC(=O)/C=C/c2ccccc2)CC1`: the growth inhibition was 36% in experiment [1] (setting [7]); 100% (active) in experiment [1] (setting [8]); 99.2% (active) in experiment [1] (at 50.0 µM); 56% in experiment [2] (setting [7]); 100% (active) in experiment [2] (setting [8]); 99.5% (active) in experiment [2] (at 50.0 µM). For the same molecule, the growth inhibition in experiment [3] (setting [7]) was 40%; in experiment [3] (setting [8]), 57%; in experiment [3] (at 50.0 µM) it was 99.4% (active); in experiment [4] (setting [7]) it was 88% (active); in experiment [4] (setting [8]), 100% (active); in experiment [4] (at 50.0 µM), 99.4% (active). The growth inhibition is 36% in experiment [5] (setting [7]); 99% (active) in experiment [5] (setting [8]); 99.4% (active) in experiment [5] (at 50.0 µM); 78% (active) in experiment [6] (setting [7]); 100% (active) in experiment [6] (setting [8]); 99.5% (active) in experiment [6] (at 50.0 µM).
